{
  "source": "paper PMC7819943",
  "about": "“Rice protein-binding microarrays: a tool to detect cis-acting elements near promoter regions in rice”",
  "note": "The full ranking holds about 39,000 sequences; the median of “fluorescence intensity (a.u.)” is about 4,300, and the highest 2% start at about 39,000. For the sample, the highest values were picked, then their nearest neighbours and some sequences at random.",
  "data": [
    {"target": "T1, OsSMF1 (Oryza sativa, UniProt Q6ZLB0 1-436)", "T1 sequence": "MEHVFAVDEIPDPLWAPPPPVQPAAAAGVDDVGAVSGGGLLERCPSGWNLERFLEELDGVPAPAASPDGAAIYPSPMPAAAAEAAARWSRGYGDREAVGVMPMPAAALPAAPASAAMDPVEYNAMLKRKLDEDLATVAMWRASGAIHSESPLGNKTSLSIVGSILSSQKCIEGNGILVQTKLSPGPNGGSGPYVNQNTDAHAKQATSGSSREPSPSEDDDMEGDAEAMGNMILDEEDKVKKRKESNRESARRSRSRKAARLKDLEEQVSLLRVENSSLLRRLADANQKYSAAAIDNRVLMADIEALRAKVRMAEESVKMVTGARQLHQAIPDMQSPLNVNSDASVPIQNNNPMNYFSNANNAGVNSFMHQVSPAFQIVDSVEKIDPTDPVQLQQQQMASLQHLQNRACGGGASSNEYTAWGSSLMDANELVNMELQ", "assay": "protein-binding microarray (RPBM); PBS, 2% BSA, 51.3 ng/ul salmon testes DNA, 50 uM zinc acetate, 200 nM TF, 25 C, 1 h; high values mean tight binding", "conditions": "protein: recombinant; tags: N-terminal polyhistidine and DsRed monomer fusion (pET32a); chain copies: 2; label: CyDye5-dUTP incorporated in the synthesized complementary strand; 3' TTTTT single-stranded linker to array surface; dsDNA, one strand shown", "in_short": "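Using Ni–NTA, transcription factors fused N-terminally to polyhistidine and DsRed were purified after expression in E. coli BL21-CodonPlus. These were incubated at 200 nM with a blocked, double-stranded custom Agilent array for 1 h at 25 °C in a buffer containing 50 µM zinc acetate, and the array was washed. The binding signal is per-feature fluorescence intensity (arbitrary units) on an Axon 4000B scanner.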", "values": [
      {"sequence": "GGGGAGCTTTGCCCCTGCGCACACTTGTCACGCTCACGCACGGAGTCACCTAGTGCAG", "binding signal": "3220 fluorescence intensity (a.u.)"},
      {"sequence": "GTTGTCAAATGAGTCAATTAGATATTTCCAACCCACACTACGGAGTCACCTAGTGCAG", "binding signal": "4900 fluorescence intensity (a.u.)"},
      {"sequence": "AAATAATTTATGAATAAAACTTTTATCTACGTGTTCTTAACGGAGTCACCTAGTGCAG", "binding signal": "4110 fluorescence intensity (a.u.)"},
      {"sequence": "AAACGGATAAGTTAGTAAGTAATTTCTTCCCTCCTAATTTCGGAGTCACCTAGTGCAG", "binding signal": "45900 fluorescence intensity (a.u.)"},
      {"sequence": "GGACACACACCCACACGCGCATCCATCCATCCATCCATCCCGGAGTCACCTAGTGCAG", "binding signal": "3220 fluorescence intensity (a.u.)"},
      {"sequence": "ATACTTCCATTTGTGCCATACATTTTGTCATTTCGACCTGCGGAGTCACCTAGTGCAG", "binding signal": "3330 fluorescence intensity (a.u.)"},
      {"sequence": "TAATTAAATTGTCATATCACTTCTTAACTTATTGGACTAACGGAGTCACCTAGTGCAG", "binding signal": "3220 fluorescence intensity (a.u.)"},
      {"sequence": "CAACCATGGCGTCATCCTCTTCCTCCTCCTCCTCCTCCTCCGGAGTCACCTAGTGCAG", "binding signal": "5800 fluorescence intensity (a.u.)"},
      {"sequence": "GGCTTAAAAGATTCGTTTCATAATTTACACGCAAACTGTACGGAGTCACCTAGTGCAG", "binding signal": "3890 fluorescence intensity (a.u.)"},
      {"sequence": "ATTCACTGATAATAGAGACCCACACGTTAGTATTGGAGTACGGAGTCACCTAGTGCAG", "binding signal": "3140 fluorescence intensity (a.u.)"},
      {"sequence": "CTGGGAAATAGTGCTGCAGAGTCACTAGTTAGATCGAAATCGGAGTCACCTAGTGCAG", "binding signal": "3980 fluorescence intensity (a.u.)"},
      {"sequence": "GTATTGAGAATTGTATGACTAATCAATGTTGCCTTACTTACGGAGTCACCTAGTGCAG", "binding signal": "5200 fluorescence intensity (a.u.)"},
      {"sequence": "TGTATTTTCTGACGTTGGTAGCACGGTAGCACCCGATATTCGGAGTCACCTAGTGCAG", "binding signal": "4250 fluorescence intensity (a.u.)"},
      {"sequence": "CCTAACCGCCCAGCAGAGGCAAAGTGTGGTCGAAACCTAGCGGAGTCACCTAGTGCAG", "binding signal": "49500 fluorescence intensity (a.u.)"},
      {"sequence": "TGGGGCCCACATCCCGCACCACTCGGATTCGGATTTCCTCCGGAGTCACCTAGTGCAG", "binding signal": "52200 fluorescence intensity (a.u.)"},
      {"sequence": "CAGGCTACAGGGCATTTGTGTCATTTTGCAAGAAGGCATACGGAGTCACCTAGTGCAG", "binding signal": "3380 fluorescence intensity (a.u.)"},
      {"sequence": "GACTTAACTTTAGTCCCTGTATTTAGACACTAATTTAGAGCGGAGTCACCTAGTGCAG", "binding signal": "65500 fluorescence intensity (a.u.)"},
      {"sequence": "CTATTGTATGAATTGGCTATAGATGATTTGGAGGCAGTAGCGGAGTCACCTAGTGCAG", "binding signal": "3800 fluorescence intensity (a.u.)"},
      {"sequence": "GAATTTACTTTAGCGGAGATTGAGCACTTTGTGGACCCAGCGGAGTCACCTAGTGCAG", "binding signal": "52400 fluorescence intensity (a.u.)"},
      {"sequence": "ACCTGTGGACTTGCACGGTAACGTAGCACAATCTTCAAAGCGGAGTCACCTAGTGCAG", "binding signal": "3810 fluorescence intensity (a.u.)"},
      {"sequence": "CTTGCATTCCTTTTCTTCTCCTGAACTATATAAACACACTCGGAGTCACCTAGTGCAG", "binding signal": "3290 fluorescence intensity (a.u.)"},
      {"sequence": "CGCATCCCGGCCCATCCGCCTCGTCAGCGGCGGCGCACCACGGAGTCACCTAGTGCAG", "binding signal": "10800 fluorescence intensity (a.u.)"},
      {"sequence": "ATTGGTATGGTATATTCATACCATAACATAAGAACAATAACGGAGTCACCTAGTGCAG", "binding signal": "21200 fluorescence intensity (a.u.)"},
      {"sequence": "CAGCTACCTCAGCGCCAACCGGACTGGCGCTGAGGTGGGACGGAGTCACCTAGTGCAG", "binding signal": "39200 fluorescence intensity (a.u.)"},
      {"sequence": "CTCTTCAGGGAACAGAATCAAATCAGCATTTTAACTAACTCGGAGTCACCTAGTGCAG", "binding signal": "40100 fluorescence intensity (a.u.)"},
      {"sequence": "ACTATGGATATCTGTTTTAGCTGACATGGCATCCTACTCACGGAGTCACCTAGTGCAG", "binding signal": "8140 fluorescence intensity (a.u.)"},
      {"sequence": "TTCAAGTCCACATGGTGCTGACGTGAAACTGTCACATACACGGAGTCACCTAGTGCAG", "binding signal": "7250 fluorescence intensity (a.u.)"},
      {"sequence": "ACATCCTATCCCGTGCATTGAATCAGCATTGTACAGCAAACGGAGTCACCTAGTGCAG", "binding signal": "3370 fluorescence intensity (a.u.)"},
      {"sequence": "ATTTGGTATGACTTGGCTTCAAACCAAGATGGTCCGGAGTCGGAGTCACCTAGTGCAG", "binding signal": "5390 fluorescence intensity (a.u.)"},
      {"sequence": "ATATATTGACAAGGCAATGACATAGATAGCTAGACATATCCGGAGTCACCTAGTGCAG", "binding signal": "3190 fluorescence intensity (a.u.)"},
      {"sequence": "TGTCCCCGAACCGGATCTGCCCGATGCTCGCCGTCAGCATCGGAGTCACCTAGTGCAG", "binding signal": "4300 fluorescence intensity (a.u.)"},
      {"sequence": "CAACAGCAGCAGCTACAACGCGGCATCCATGGCCGCCGCGCGGAGTCACCTAGTGCAG", "binding signal": "53300 fluorescence intensity (a.u.)"},
      {"sequence": "CGCCGCTGCCGCCAAACCGTCGGTGGAGAAGGCCTACCGGCGGAGTCACCTAGTGCAG", "binding signal": "59200 fluorescence intensity (a.u.)"},
      {"sequence": "CTAGGTCAACACCGCCATGTCAGCGCCACGTCAGCGAAACCGGAGTCACCTAGTGCAG", "binding signal": "28700 fluorescence intensity (a.u.)"},
      {"sequence": "GTCGCGCGCTTGGTGGCTTGCAAGAACCAGCTCCACCGCGCGGAGTCACCTAGTGCAG", "binding signal": "3300 fluorescence intensity (a.u.)"},
      {"sequence": "TGAATTGGAGCGACCGTGAGAGGTAGCATAGAATGTCATGCGGAGTCACCTAGTGCAG", "binding signal": "3270 fluorescence intensity (a.u.)"},
      {"sequence": "GCGGCGCCTCCGGGAAGCGCGGCGCCGCGTCCTCCTCCTCCGGAGTCACCTAGTGCAG", "binding signal": "3170 fluorescence intensity (a.u.)"},
      {"sequence": "TGGCAAATAGTTCCGTGATGTCAGCTTGGAAGCATCCTGCCGGAGTCACCTAGTGCAG", "binding signal": "6410 fluorescence intensity (a.u.)"},
      {"sequence": "CTTAATTAATTATACACACAAACATTCCCTCCAATGCATGCGGAGTCACCTAGTGCAG", "binding signal": "3760 fluorescence intensity (a.u.)"},
      {"sequence": "CGAAAATGATCTGACACTTATTCGAAAGCAACGTCACAAGCGGAGTCACCTAGTGCAG", "binding signal": "4300 fluorescence intensity (a.u.)"},
      {"sequence": "ATGGGGTGGATGCGTCAGAATTTACATAGGCACGGAACGTCGGAGTCACCTAGTGCAG", "binding signal": "5800 fluorescence intensity (a.u.)"},
      {"sequence": "ATATTCTGATATGTCAATATTATTGTGTATGATTGATTGTCGGAGTCACCTAGTGCAG", "binding signal": "46700 fluorescence intensity (a.u.)"}
    ]}
  ]
}
